# Autophagy HCS: modulators of autophagy. MEF GFP-LC3 puncta imaging; test concentration mostly 10 µM. calls only at 10 µM (by protocol). AID 463193. actives 0.98% (n = 190,000);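 active = percentage of spot-positive cells more than 3 SD above its plate mean, without a fluorescence outlier flag or 80% toxicity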;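 also: spot-positive cell cutoff set from DMSO-treated cells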
# Ins promoter up: MIN6 insulin promoter up-regulation; actives 0.3% (n = 190,000); MIN6 insulin promoter-GFP reporter, high-content imaging; stronger effect = higher value; z-score at 5 µM; AID 1625;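 active = z-score above 3 at 5 µM with at least 500 cells counted in the well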
# HCT116 PTEN-null: suppresses growth of cells with PTEN deletion; actives 1.2% (n = 140,000); HCT116 PTEN-null viability, CellTiter-Glo, 60 h; stronger effect = lower value; viability, % at 10 µM;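 active = viability at or below a set limit, 4 SD under the median of all tested compounds, cut at about 3.7% in these data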;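 also: PTEN knockout HCT116 line with beta catenin targeted HCT116 as companion control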
# HCT116 bCat-KO: beta-catenin-lacking colon tumor cell growth suppression. viability, % at 10 µM. HCT116 beta-catenin knockout viability, CellTiter-Glo, 60 h; stronger effect = lower value. actives 1.5% (n = 140,000);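 active = viability at or under a set limit, the compound median less 4 SD, cut at about 6% in these data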;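 also: 0% = Hyamine 1622 control at 20 µM and 100% = untreated cell control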
# INS promoter inh: TRM-6 insulin promoter activity inhibition; TRM-6 cells (human fetal islet line), insulin promoter-eGFP reporter, imaging; reporter expression induced with tamoxifen; AID 1273; actives 0.9% (n = 130,000); inhibition, % at 2 µM;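 active = inhibition above the mean plus 3 SD, with well images judged a real hit on visual review, cut at about 60% in these data, passing the limit was not always enough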
# Lmaj promast: Leishmania major promastigote growth inhibition; actives 9% (n = 200,000); Leishmania major promastigotes, resazurin fluorescence viability; inhibition, % at 10 µM; in the data active = inhibition above about 50%;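 also: promastigotes grown with compound for 44 hours at 28 °C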
# Lmaj promast 1uM: blocks Leishmania major promastigote growth at 1 uM, repeat screen; shares compounds with Lmaj promast; AID 1258; L. major promastigote growth, resazurin fluorescence, 48 h; inhibition, % at 1 µM; actives 13% (n = 1,100);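 active = inhibition above about 50% in both repeat tests, limit read from the data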
# Numbers without * were called inactive; i = inactive; ? = inconclusive; nt = no result shown; + = active, no number. Most compounds without a hit are left out; they make up all but 9.6% or so of the library.
SMILES,Autophagy HCS,Ins promoter up,HCT116 PTEN-null,HCT116 bCat-KO,INS promoter inh,Lmaj promast,Lmaj promast 1uM
CC(C)(C)c1sc(N)nc1-c1ccccc1,i,nt,nt,nt,43,15,nt
O=C(O)CN1C(=O)CC(Cc2ccc(Cl)cc2)C1=O (configuration not stated),i,0.05,101,107,nt,-5,nt
CCOC(=O)Cc1cc(-c2ccc(F)cc2)nc2ccc3ccccc3c12,i,nt,89,86,28,68*,7
COCC(C)n1c(C)cc(C(=O)Cn2c(=O)oc3ccccc32)c1C (configuration not stated),i,-0.55,95,95,79*,-1,nt
COc1ccccc1Oc1cc(C#N)c(C#N)cc1-n1nnc2ccccc21,i,-0.19,41,48,-6,98*,-2
FC(F)(F)c1nc(-c2ccncc2)ncc1-c1nnnn1-c1ccccc1,i,0,74,75,nt,61*,11
CCCCCCCCCCCCCCCCn1cc[n+](C)c1,+,?,nt,nt,-124,101*,99*
Cc1nn(-c2cccc(C(F)(F)F)c2)c(Cl)c1/C=N/Nc1cccc(C(=O)O)c1,i,0.23,92,83,15,90*,-8
O=C(Nc1cccn(Cc2ccccc2)c1=O)NC1CCCCC1,i,-0.28,87,88,-17,78*,4
Cc1ccc(-n2c(C)cc(C(=O)OCC(=O)N(CC(C)C)C3CCS(=O)(=O)C3)c2C)cc1 (configuration not stated),i,-1.5,84,91,-7,7,nt
COc1cccc2c(=O)n(CC(=O)N3CCc4ccccc43)ccc12,i,-0.82,92,103,nt,-3,nt
COc1ccc(/C=N/Nc2ccccn2)cc1O,nt,-0.27,nt,nt,nt,nt,nt
CCOc1ccccc1N(C(=O)Nc1cccc(Cl)c1)C1=NC(C)CS1 (configuration not stated),i,0.58,96,107,-52,81*,7
COc1ccc(S(=O)(=O)Nc2ccc(O)c3ccccc23)cc1,i,-1.4,2.3*,1.5*,15,100*,97*
COc1cccc(NC(=O)COC(=O)c2cc(S(=O)(=O)N3CCOCC3)ccc2C)c1,i,nt,75,79,-3,45,nt
O=C(CSC1=NCCN1)NC12CC3CC(CC(C3)C1)C2,i,2.3,16,6,nt,100*,-5
Cc1cc(C)n(-c2ccc(C(=O)Nc3ccc(N4CCOCC4)cc3)cc2)n1,i,0.87,91,91,nt,-6,nt
Cc1cc(C)c(C(=O)c2ccc(C(=O)N(C(C)C)C(C)C)cc2)c(C)c1,i,2,73,75,nt,86*,-11
CC1(C)SC(=S)N(/N=C/c2ccc(O)cc2)C1N(O)C(=O)Nc1ccc([N+](=O)[O-])cc1 (configuration not stated),i,-0.08,65,63,2,8,nt
COc1ccc(N2CC(O)=C(c3nc4ccccc4s3)C2=N)cc1,i,0.92,100,110,nt,2,nt
COc1ccc(N2C(=O)CC(NCc3cccs3)C2=O)cc1 (configuration not stated),i,0.14,99,94,30,-4,nt
CN(C)S(=O)(=O)c1cccc(N=c2scc(-c3ccc4c(c3)NC(=O)CO4)n2CC2CCCO2)c1 (configuration not stated),i,-1.6,23,17,27,96*,-13
O=C(Nc1nc(-c2cccc([N+](=O)[O-])c2)cs1)C(c1ccccc1)c1ccccc1,i,-0.63,33,48,26,59*,-2
COCCNC(=O)CSc1nc2cc(OC)c(OC)cc2c(=O)n1Cc1ccc(OC)cc1,i,-0.24,97,99,38,-1,nt
CCC(C)C(=O)N1CCc2cc(-c3csc(N)n3)ccc21 (configuration not stated),i,-1.1,92,88,-50,0,nt
SMILES,Autophagy HCS,Ins promoter up,HCT116 PTEN-null,HCT116 bCat-KO,INS promoter inh,Lmaj promast,Lmaj promast 1uM
Cc1ccccc1-c1nc(-c2ccc(NC(=O)c3ccc4c(c3)OCO4)cc2)no1,i,nt,7,12,-19,5,nt
CCSC1=N/C(=C\c2ccc(C)s2)C(=O)S1,i,0.36,98,89,-14,83*,-16
CCn1cc(C(=O)O)c(=O)c2cc(OC)ccc21,i,1.1,100,91,18,-8,nt
Nc1c(C(O)(C(F)(F)F)C(F)(F)F)cc(C(O)(C(F)(F)F)C(F)(F)F)c2ccccc12,i,nt,21,20,-24,100*,-7
COc1cc(/C=C2\COC/C(=C\c3ccc(O)c(OC)c3)C2=O)ccc1O,nt,-0.84,nt,nt,nt,nt,nt
CCOC(=O)c1c(NC(=O)Cn2cnc([N+](=O)[O-])n2)sc(C)c1C,i,-0.36,nt,nt,-50,52*,-4
Cc1cccc(OCc2nnc(SCC(=O)N3CCc4ccccc43)n2C)c1,i,0.19,89,88,-79,11,nt
O=C(Cc1noc2ccccc12)NNC(=S)Nc1ccc(Cl)cc1,i,0.08,nt,nt,20,-1,nt
Cc1ccc(S(=O)(=O)NC(=O)Nn2c(C)nnc2C)cc1,i,-0.05,91,97,8,-4,nt
COc1cc(-c2c(C#N)c(N)nc(SCc3ccncc3)c2C#N)cc(OC)c1OC,i,-1.1,8,15,nt,98*,61*
CCc1ccc(NC(=O)CSc2ccccn2)cc1,i,-0.46,nt,nt,-105,-4,nt
COCCNC(=O)Cn1c(=O)n(CCCCCC(=O)Nc2ccccc2)c(=O)c2sccc21,i,1.1,104,87,3,-3,nt
Nn1c(-c2ccccc2Cl)nnc1-c1ccccc1Cl,i,0.39,92,71,62,76*,-24
N#Cc1ccc(-c2csc(NC3=NCCCCC3)n2)cc1,i,-0.29,77,68,17,87*,-5
O=C(OCc1ccccc1)c1cn(-c2ccccc2)nc1-c1ccncc1,i,0.45,86,92,-12,69*,9
Cc1csc2c(=O)[nH]cnc12,i,-0.12,nt,nt,nt,-3,nt
COC(=O)c1cc2ccsc2n1Cc1ccccc1F,i,0.25,93,87,-100,-2,nt
COc1ccccc1NC(=O)c1cnc2c(-c3ccccc3)c(C)nn2c1C,i,0.74,nt,nt,nt,1,nt
COc1ccc(C2c3ccsc3CCN2C(=O)NC(C)(C)C)cc1 (configuration not stated),nt,0.35,nt,nt,nt,nt,nt
CCCCc1c(C)nc2ccc(Br)cc2c1SC(N)N,i,0.06,nt,nt,nt,-2,nt
COC(=O)c1sccc1S(=O)(=O)Nc1ccc(N2CCCCC2)cc1,nt,0.14,nt,nt,nt,nt,nt
Cc1nn(Cc2ccc(Cl)cc2)c(=O)n1N(C)c1ncc(C(F)(F)F)cc1Cl,i,nt,71,81,-34,94*,-17
Cc1ccc(-c2csc3ncnc(Sc4nnc(CN5CCCCCC5=O)o4)c23)cc1,+,0.74,1.7*,1.9*,nt,99*,4
CCOC(=O)/C(C#N)=C/c1ccc(OC(=O)c2ccccn2)cc1,i,0.08,98,95,nt,-1,nt
COc1ccc(CC(=O)Nc2ccc(-c3csc(C)n3)cc2)cc1,i,-0.32,102,92,-7,-7,nt

# Assay outcomes from PubChem.
